The list is not random: actives were taken first. Their share in the collection is about 7.6%.
VP16 counter: inhibits Gal4-VP16 luciferase reporter, ROR gamma counter-screen; 310,000 compounds, 3.5% hits; Potency, µM (highest dose often 53.6 µM), most hits filed as inhibitors; AID 2546; Drosophila S2 Gal4-VP16 UAS-luciferase, luminescence, 20 h;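 note: Gal4-VP16 expression switched on by copper sulfate through the metallothionein promoter; nearly all actives have a fitted effect of over 50% in size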
ELG1 DNA repair: ELG1-dependent DNA repair inhibition. HEK293T ELG1-luciferase reporter, luminescence, 16 h; DNA damage induced by 5-fluorouridine. Potency, µM (doses to about 46.1 µM), hits mostly inhibitors. 330,000 compounds, 2.3% hits. AID 504467; note: nearly all actives have a fitted effect of over 55% in size
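Cells (2,000 per well) received 5-fluorouridine plus test compound or DMSO and were incubated 16 hr at 37 °C, 5% CO2. Luciferase activity was read by luminescence 30 min after ONE-Glo addition; signal suppression marked inhibition of damage-induced ELG1 function.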
BRCA1 expr up: activators of BRCA1 expression; MCF7-BRCA1-FFLuc reporter, luminescence, 48 h; response scale: scaled: vehicle 0%, 10 µM genistein 100%; Potency, µM (titrated, usually from 46.1 µM), hits mostly activators; 380,000 compounds, 1.1% hits; AID 624202; note: nearly all actives have a fitted effect of over 80% in size
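Activators of BRCA1 expression were detected as increased firefly luciferase luminescence in engineered MCF7 cells after 48 h compound incubation. Signals were scaled to genistein 10 microM as full activation.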
Giardia kill: Giardia lamblia killing. Giardia lamblia trophozoite viability. activity change, % at 7.66 µM, hits read low. 340,000 compounds, 0.15% hits. AID 540267; in the data active = activity change below about -80%; inconclusive = between about -30% and that limit;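 note: parasites exposed to compound for two days anaerobically before the ATP read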
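Giardia trophozoites, 100 cells per well, were exposed to compounds for 48 hrs at 37 deg C under anaerobic conditions; viability was then read as ATP content by bioluminescence after 15-30 min at room temperature.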
RORgamma inh: inhibitors of mouse ROR gamma transcriptional activity. AID 2551. P51450. Drosophila S2 Gal4-RORgamma UAS-luciferase reporter, 20 h. Potency, µM (titrated, usually from 53.6 µM), usual class: inhibitors. 310,000 compounds, 5.4% hits; note: nearly all actives have a fitted effect of over 60% in size
Target sequence (P51450 whole entry, looked up, the tested form may be a part): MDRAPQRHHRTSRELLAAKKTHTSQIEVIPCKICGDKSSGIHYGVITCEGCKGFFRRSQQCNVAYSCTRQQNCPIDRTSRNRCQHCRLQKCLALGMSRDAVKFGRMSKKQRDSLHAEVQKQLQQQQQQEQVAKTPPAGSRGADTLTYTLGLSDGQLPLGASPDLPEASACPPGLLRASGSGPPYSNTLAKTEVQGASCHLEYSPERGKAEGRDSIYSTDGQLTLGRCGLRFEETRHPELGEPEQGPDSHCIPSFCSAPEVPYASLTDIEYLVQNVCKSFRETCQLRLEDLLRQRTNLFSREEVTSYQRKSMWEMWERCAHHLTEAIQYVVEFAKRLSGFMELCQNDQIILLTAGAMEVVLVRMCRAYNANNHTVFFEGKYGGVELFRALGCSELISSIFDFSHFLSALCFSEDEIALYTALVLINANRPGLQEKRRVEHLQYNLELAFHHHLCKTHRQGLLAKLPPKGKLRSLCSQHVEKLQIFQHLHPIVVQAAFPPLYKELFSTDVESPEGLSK
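Drosophila Schneider cells stably carrying a metallothionein-driven Gal4 DBD–ROR gamma fusion and a UAS-Photinus luciferase reporter were exposed to compound for 1 hr, then induced with copper sulfate (700 uM final) for 20 hr at ambient temperature before luminescence reading.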
p53 reactivation: re-activators of mutant p53; H1299 p53-A138V BP100-luciferase reporter, luminescence, 24 h; Potency, µM (top dose mostly 92.2 µM), most hits filed as activators; 320,000 compounds, 0.063% hits; AID 504706; note: nearly all actives have a fitted effect of over 45% in size
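p53-null H1299 cells stably carrying temperature-sensitive p53-A138V and a BP100-luciferase reporter were pinned with compounds (4-point, 1:5 series) and held 24 hrs at 37 deg C. Luminescence was read 10 min after detection reagent.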
Each line names hits and unclear results; the compound was inactive in the other large screens. Unless noted, calls come from the whole dose curve; as a rule, active = well fitted curve in the direction sought with a large enough effect; inconclusive = small, poorly fitted or top-dose-only effect, or another doubt; inactive = no such curve, though single readings can be large; an effect the other way counts as inactive or inconclusive.

C[C@H]1CN([C@@H](C)CO)C(=O)c2cc(NC(=O)C3CCCCC3)ccc2O[C@H]1CN(C)C(=O)Nc1ccc2c(c1)OCO2	ELG1 DNA repair 1.3µM (no result: VP16 counter, RORgamma inh)
Cc1cccc(CC(C)NC(=O)c2cc(COc3ccc(C)c(C)c3)on2)n1 (stereo not drawn)	ELG1 DNA repair inconclusive
O=C(N/N=C/c1cccs1)c1ccc2ncccc2c1	VP16 counter inconclusive, ELG1 DNA repair inconclusive, BRCA1 expr up inconclusive, RORgamma inh 11µM
Cn1c(=O)c(C(=S)NC(=O)C2CC2)c(N)n(Cc2ccccc2)c1=O	VP16 counter 1µM, RORgamma inh 1.3µM (no result: BRCA1 expr up, Giardia kill)
COc1ccc(C(=O)Nc2cccc3c2CCCC3)c(OC)c1	none (no result: VP16 counter, ELG1 DNA repair, RORgamma inh, p53 reactivation)
N/C(=N\OC(=O)/C=C/c1ccccc1)c1ccc(Cl)cc1	none
C=C(C)Cn1cnc2cc(C)c(C)cc21	RORgamma inh 11µM
Cc1cc2oc(C(=O)NCC(c3ccco3)N3CCCC3)c(C)c2cc1C (stereo not drawn)	none (no result: VP16 counter, ELG1 DNA repair, Giardia kill, RORgamma inh, p53 reactivation)
Cc1nnc(N/N=C/c2ccccc2C(F)(F)F)n1N	none (no result: VP16 counter, RORgamma inh, p53 reactivation)
CCc1sc(-c2cc3ccc(O)cc3oc2=O)nc1-c1ccc(C)cc1	none (no result: VP16 counter, ELG1 DNA repair, RORgamma inh, p53 reactivation)
COc1cc(OC)c(OC)cc1/C=N/NC(=O)c1ccc(=O)n(C)c1	none
C=CCN(C(=O)C1=NN(C2CCS(=O)(=O)C2)C(=O)CC1)c1nc(-c2ccc([N+](=O)[O-])cc2)cs1 (stereo not drawn)	ELG1 DNA repair inconclusive, BRCA1 expr up 5µM
COc1cc(C(C[N+](=O)[O-])c2c(C)cc3ccccn23)ccc1O (stereo not drawn)	VP16 counter inconclusive, RORgamma inh 16µM
O=C(Nc1ccc(Cl)c(S(=O)(=O)N2CCOCC2)c1)c1ccc(OCC2CCCO2)cc1 (stereo not drawn)	VP16 counter inconclusive, ELG1 DNA repair 2.91µM
CCN1C(=O)CC2CCCC1C2 (stereo not drawn)	none (no result: VP16 counter, ELG1 DNA repair, RORgamma inh, p53 reactivation)
COc1ccc(N2CCN(C(=O)CCCn3c(=S)[nH]c4cc5c(cc4c3=O)OCO5)CC2)cc1	VP16 counter inconclusive, ELG1 DNA repair 21µM, RORgamma inh 7.1µM
CC1(C)CC(C)(O)N(Cc2ccccc2)C(=S)N1 (stereo not drawn)	VP16 counter 16µM, RORgamma inh 13µM
Cc1ccc(S(=O)(=O)N(C)Cc2ccc(C(=O)NN=C(CC(C)C)CC(C)C)cc2)cc1	VP16 counter inconclusive, RORgamma inh 10µM
COc1ccc2cc(CCNC(=O)c3cccs3)c(=O)[nH]c2c1	ELG1 DNA repair inconclusive, BRCA1 expr up 2.82µM, p53 reactivation inconclusive
CN(C)Cc1ccccc1Sc1cccc2ccccc12	VP16 counter 14µM, RORgamma inh 10µM
O=C1c2ccccc2NC(c2cnc3ccccc3n2)N1O (stereo not drawn)	VP16 counter inconclusive, ELG1 DNA repair inconclusive, BRCA1 expr up inconclusive, RORgamma inh 10µM, p53 reactivation inconclusive
Cc1nc2ccccc2c2oc(C(=O)NCC3COc4ccccc4O3)cc12 (stereo not drawn)	VP16 counter inconclusive, ELG1 DNA repair 15µM, RORgamma inh inconclusive
Cc1cc(-c2n[nH]c(=S)n2/N=C/c2cccs2)n[nH]1	VP16 counter inconclusive, ELG1 DNA repair inconclusive
Cc1cccn2c(=O)c3cc(C#N)c(=NC(=O)c4ccncc4)n(CCCOC(C)C)c3nc12	ELG1 DNA repair 12µM
CCOC(=O)c1ccc(-c2c(C(=O)OCC)oc3cc(O)c(CC)cc3c2=O)o1	VP16 counter inconclusive, ELG1 DNA repair inconclusive, RORgamma inh 3.2µM
CC(C)C(=O)Nc1cccc(NC(=S)NC(=O)c2ccc(Cl)cc2)c1	VP16 counter inconclusive, Giardia kill inconclusive, RORgamma inh 6.31µM
O=C(Nc1ccc2c(c1)OCO2)c1ccccn1	ELG1 DNA repair inconclusive, BRCA1 expr up inconclusive, p53 reactivation inconclusive (no result: VP16 counter, RORgamma inh)
c1ccc2c(C3=NNC(=NC4CC4)SC3)c[nH]c2c1	VP16 counter 10µM, ELG1 DNA repair inconclusive, RORgamma inh 10µM, p53 reactivation inconclusive
COc1ccc(-c2c(-c3ccc(O)cc3O)n[nH]c2C(F)(F)F)cc1	VP16 counter 10µM
CC(OC(=O)/C=C/c1ccccc1Cl)C(=O)NC1CCCCC1C (stereo not drawn)	none (no result: VP16 counter, RORgamma inh)
O=C(CCl)Nc1ccc(N=Nc2ccccc2)cc1	VP16 counter inconclusive, ELG1 DNA repair inconclusive, RORgamma inh inconclusive, p53 reactivation inconclusive
O=C(O)Cn1c(=O)n(Cc2ccccc2)c2ccccc21	none (no result: p53 reactivation)
CCN1CCCc2cc(CN(CCN3CCOCC3)C(=S)Nc3ccc(OC)cc3)ccc21	RORgamma inh inconclusive
Cc1ccccc1[C@@H](NC(=O)OC(C)(C)C)C(=O)OC(C)(C)C	none (no result: VP16 counter, RORgamma inh)
CCOc1ccc(S(=O)(=O)NCCC(=O)NC2=NCCS2)cc1	none
COc1ccc(Nc2nc(N)nc(CSC(=S)N3CCN(c4ccccc4)CC3)n2)cc1	ELG1 DNA repair 11.6µM
Cc1ccc(N=Cc2c(O)n(-c3cc(Cl)ccc3N3CCOCC3)c(=O)c3ccccc23)cc1C	ELG1 DNA repair inconclusive
COc1cc(NC(=O)C2CC(c3ccccc3Cl)=NO2)cc(OC)c1OC (stereo not drawn)	VP16 counter 16µM, ELG1 DNA repair inconclusive, RORgamma inh inconclusive
S=C(NCc1ccncc1)Nc1cccc(Cl)c1	none
CC(=O)NCc1ccc(-c2csc(NC(=O)CCc3nc4ccccc4c(=O)[nH]3)n2)s1	ELG1 DNA repair 21µM (no result: VP16 counter, RORgamma inh)
O=C1c2ccccc2C(=O)N1CCCc1cn(C[C@H]2CC[C@H](Cn3cc(CCCN4C(=O)c5ccccc5C4=O)nn3)O2)nn1	ELG1 DNA repair 8.2µM (no result: VP16 counter, RORgamma inh)
O=C(Nc1nc2ccccc2[nH]1)C1CCCO1 (stereo not drawn)	ELG1 DNA repair inconclusive, BRCA1 expr up inconclusive, p53 reactivation inconclusive
CC(=O)c1cccc(NC(=S)NC(=O)CC(C)C)c1	VP16 counter 7.94µM, RORgamma inh inconclusive, p53 reactivation inconclusive
Cn1c(Cc2cccs2)nnc1SCC(=O)N1CCCc2ccccc21	ELG1 DNA repair inconclusive
COC(=O)/N=C(/Cc1ccc(OC)cc1)c1ccc(OC)cc1	ELG1 DNA repair inconclusive, p53 reactivation inconclusive
Cc1cc(C)c(S(=O)(=O)/N=C2\C=C(Nc3ccc(C(=O)O)cc3)C(=O)c3ccccc32)c(C)c1	VP16 counter 10µM, ELG1 DNA repair 3.3µM, RORgamma inh inconclusive
COc1cc2nc(CN(C)Cc3nc4ccccc4c(=O)[nH]3)[nH]c(=O)c2cc1OC	VP16 counter 3.5µM, ELG1 DNA repair inconclusive, RORgamma inh 1.6µM
Cc1cc(C)n(CCN(C)Cc2nc(Cc3ccccc3F)no2)n1	VP16 counter inconclusive, ELG1 DNA repair inconclusive, RORgamma inh 11µM
COc1ccccc1CNC(=O)c1ccc(OCC2CCCO2)cc1 (stereo not drawn)	none
CCCCC(CC)C(=O)Nc1ncc([N+](=O)[O-])s1 (stereo not drawn)	Giardia kill -91
S=C(NC1CCCCC1)N1CCOCCOCCN(C(=S)NC2CCCCC2)CCOCCOCC1	VP16 counter inconclusive, ELG1 DNA repair 18µM
O=C(NCC1CCCO1)C1CCCN1C(=O)Nc1ccc(Cl)cc1 (stereo not drawn)	none
O=C(CN1C(=O)c2ccccc2S1(=O)=O)c1ccc(OC(F)F)cc1	VP16 counter 10µM, ELG1 DNA repair 11.6µM, RORgamma inh 12.6µM
CN(Cc1cc(=O)n2ccsc2n1)C1CCCCC1	none
Cc1nn2c(NC(C)C)c3c(nc2c1-c1ccccc1)CCC3	RORgamma inh 3.5µM
COc1ccc(/C=C/C(=O)OCC(=O)Nc2cc3oc4ccccc4c3cc2OC)cc1	none (no result: BRCA1 expr up, Giardia kill)
CC(C)Cn1c(=O)c(-[n+]2ccccc2)c([O-])c2ccccc21	none
CC(=O)Nc1cccc(NC(=O)CSc2nc(C3CC3)nc3ccccc23)c1	ELG1 DNA repair 18µM

Screening data (PubChem BioAssay)
